This note sets out measurements from PubChem BioAssay (NCATS).

Test [1] can be described thus: qHTS for Inhibitors of the Functional Ribonucleoprotein Complex (vRNP) of Lassa (LASV) Arenavirus: LASV Primary Screen - GLuc reporter signal (AID 1347082; calls by dose curve; tested in HEK293 reporter line; further: on the % scale 0 is the no-effect control and ±100 the full control effect; nearly all actives have a fitted effect of over 60% in size). On the technique in general: In qHTS, concentration-response curves come from the screen itself.
A short description of test [2]: qHTS for Inhibitors of the Functional Ribonucleoprotein Complex (vRNP) of Lassa (LASV) Arenavirus: Viability assay - alamar blue signal for LASV Primary Screen (AID 1347083; calls by dose curve; tested in HEK293 reporter line; further: on the % scale 0 is the no-effect control and ±100 the full control effect; nearly all actives have a fitted effect of over 80% in size).
Test [3] can be described thus: qHTS for Inhibitors of the Functional Ribonucleoprotein Complex (vRNP) of Lymphocytic Choriomeningitis Arenaviruses (LCMV): Viability assay - alamar blue signal for LCMV Primary Screen (AID 1347085; calls by dose curve; tested in HEK293 reporter line; further: on the % scale 0 is the no-effect control and ±100 the full control effect; nearly all actives have a fitted effect of over 80% in size).
For test [4], the target named is Nucleoprotein (Lymphocytic choriomeningitis virus (strain Armstrong)) (UniProt P09992). Nature of the test: qHTS for Inhibitors of the Functional Ribonucleoprotein Complex (vRNP) of Lymphocytic Choriomeningitis Arenaviruses (LCMV): LCMV Primary Screen - GLuc reporter signal (AID 1347086). Further: on the % scale 0 is the no-effect control and ±100 the full control effect; nearly all actives have a fitted effect of over 70% in size.
The nature of test [5]: Confirmatory qHTS to identify inhibitors of SARS-CoV-2 cell entry (AID 1645844). Further: potency means the concentration at half of the fitted maximal effect; nearly all actives have a fitted effect of over 45% in size. The gist of the method:
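HEK293-ACE2, overnight seeding; cpd 1 h, 37C/5% CO2; + SARS-CoV-2-S MLV PP (Wuhan-Hu-1, ΔC19); 48 h; Bright-Glo luminescence. Data normalised to S PP and bald PP wells.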

Test [6] in a line: Cytotoxicity counterscreen for inhibitors of SARS-CoV-2 cell entry (AID 1645845). Further: nearly all actives have a fitted effect of over 50% in size. The gist of the method: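 Counterscreen run in the same HEK293-ACE2 line as the pseudotyped-particle entry assay, without particles. Viability after 48 h at 37 C was read as ATP luminescence, scaled between cell-containing and cell-free wells.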
(Counterscreens check selectivity or assay interference.)

A short description of test [7]: Primary qHTS to identify inhibitors of SARS-CoV-2 cell entry (AID 1645846). Further: nearly all actives have a fitted effect of over 45% in size. To be noted: activity change, negative = inhibition: at 57.1 µM (top of the series) unless noted. The method, boiled down:
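Luminescence readout (Bright-Glo luciferase) 48 h after pseudoparticle addition. HEK293-ACE2 cells, 1500/well; compound pre-incubation 1 h; Normalized to spike PP and bald PP.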

Test [8] in a line: VSVG counterscreen qHTS to identify inhibitors of SARS-CoV-2 cell entry (AID 1645847). Further: potency means the concentration at half of the fitted maximal effect; nearly all actives have a fitted effect of over 65% in size. The gist of the method: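 HEK293-ACE2 cells (Expi293F stably expressing human ACE2) were pretreated with compound for 1 h at 37 °C, then infected with MLV-based VSV-G pseudotyped particles for 48 h. Luciferase luminescence was normalized to VSV-G PP and bald PP wells.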
Test [9] deals with Cytochrome P450 3A4 (Homo sapiens) (UniProt P08684). Nature of the test: qHTS Assay for Inhibitors and Substrates of Cytochrome P450 3A4 (AID 884; active means well fitted curve in the direction sought with a large enough effect; an effect the other way counts as inactive or inconclusive; further: on the % scale 0 is the no-effect control and ±100 the full control effect; nearly all actives have a fitted effect of over 50% in size). The gist of the method: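 Luminescent readout of luciferin produced by CYP3A4 (20 nM) dealkylation of Luciferin-PPXE, 25 uM (its KM). NADPH-driven reaction ran 60 min at RT after 10 min compound preincubation; data scaled to 57 uM ketoconazole as 100% inhibition.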

Test [10] is described as follows: qHTS Assay for Lipid Storage Modulators (AID 1519). On activity change, negative = inhibition: on the % scale 0 is the no-effect control and ±100 the full control effect. The note with it: Drosophila S3 cells, BODIPY lipid droplet/cell ratio, laser cytometry, cells loaded with oleic acid. The gist of the method: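 Cells seeded at 5,000 per well were treated with compounds over a concentration series and loaded with oleic acid (400 uM, as added). Lipid droplet fluorescence (488 nm excitation, 500-530 nm channel) was read by laser-scanning cytometry and normalized to 20 uM Triacsin C.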

The target in test [11] is Ubiquitin carboxyl-terminal hydrolase 1 (Homo sapiens) (UniProt O94782). Nature of the test: Inhibitors of USP1/UAF1: Pilot qHTS (AID 504865; active means well fitted curve in the direction sought with a large enough effect; an effect the other way counts as inactive or inconclusive;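 further: rhodamine fluorescence freed from ubiquitin-rhodamine substrate followed over time; top concentration of the series differs between compounds; on the % scale 0 is the no-effect control and ±100 the full control effect; nearly all actives have a fitted effect of over 35% in size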). The method, boiled down:
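USP1/UAF1 complex (1nM) preincubated with compound 15 min at room temperature, then Ub-Rho substrate (150nM final) added. Fluorescence read kinetically at 480/540 nm, 6 reads every 60 seconds. Buffer: 50mM HEPES pH 7.8, 0.5mM EDTA, 0.1 mg/ml BSA, 1mM TCEP, 0.01% Tween-20.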

In test [12] the target is DNA dC->dU-editing enzyme APOBEC-3G (Homo sapiens) (UniProt Q9HC16). Nature of the test: qHTS for inhibitors of Vif-A3G interactions: Validation (AID 588379; active means well fitted curve in the direction sought with a large enough effect; an effect the other way counts as inactive or inconclusive; further: 0% is about no effect). The method, boiled down: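 Yellow fluorescence (Ex 488, Em 500-530) of Vif-coexpressing HeLa A3G-eYFP cells, scanned by Acumen cytometer, reports blocked A3G degradation. Cells plated at 700/well overnight at 37 deg C before compound addition, then a further overnight compound incubation at 37 deg C.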

Test [13] can be described thus: Primary qHTS for small molecule stabilizers of the endoplasmic reticulum resident proteome: Secreted ER Calcium Modulated Protein (SERCaMP) assay (AID 1508630; active means well fitted curve in the direction sought with a large enough effect; an effect the other way counts as inactive or inconclusive; further: on the % scale 0 is the no-effect control and ±100 the full control effect). The method, boiled down: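 The SH-SY5Y reporter protocol was run at 3 concentrations up to 38.3 uM (primary) or 11 concentrations (follow-up): 16 h compound, 100 nM thapsigargin for 4 h, then extracellular luciferase luminescence.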

Test [14] in a line: NCATS anti-infectives library activity on HEK293 viability as a counter-qHTS vs the C. elegans viability qHTS (AID 1745854; active means well fitted curve in the direction sought with a large enough effect; an effect the other way counts as inactive or inconclusive;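 further: HEK293 cells exposed to compounds for 24 hr before the viability read; on the % scale 0 is the no-effect control and ±100 the full control effect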). The gist of the method: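 Counter-screen for cytotoxicity: HEK293, 24 hr, 37C, compounds up to 41.7 uM final (a dilution series, 1:5). Readout CellTiter-Glo luminescence, 10 min RT. Digitonin control, 83.3 uM final.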

Records with an inconclusive call do not appear. Active and inactive are the calls of the source. Unless noted, the call rests on the fitted dose curve.

Sequence of Nucleoprotein (Lymphocytic choriomeningitis virus (strain Armstrong)) (P09992 whole entry, looked up): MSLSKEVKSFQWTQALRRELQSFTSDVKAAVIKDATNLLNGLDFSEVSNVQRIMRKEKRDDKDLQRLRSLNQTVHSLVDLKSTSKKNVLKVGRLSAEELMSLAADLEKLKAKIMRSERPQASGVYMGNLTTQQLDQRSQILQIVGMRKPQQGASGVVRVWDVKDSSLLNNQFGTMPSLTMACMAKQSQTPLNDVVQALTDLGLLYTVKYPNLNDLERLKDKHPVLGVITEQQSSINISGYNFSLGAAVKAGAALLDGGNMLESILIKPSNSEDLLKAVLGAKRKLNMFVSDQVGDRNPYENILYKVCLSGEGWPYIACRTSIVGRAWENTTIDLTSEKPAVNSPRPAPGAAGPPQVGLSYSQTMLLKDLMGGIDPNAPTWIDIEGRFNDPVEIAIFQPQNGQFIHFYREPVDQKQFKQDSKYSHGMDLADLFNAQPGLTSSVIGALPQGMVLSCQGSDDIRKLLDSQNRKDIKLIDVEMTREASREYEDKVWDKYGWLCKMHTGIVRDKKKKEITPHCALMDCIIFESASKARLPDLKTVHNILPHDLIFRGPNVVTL
Sequence of DNA dC->dU-editing enzyme APOBEC-3G (Homo sapiens) (Q9HC16 whole entry, looked up): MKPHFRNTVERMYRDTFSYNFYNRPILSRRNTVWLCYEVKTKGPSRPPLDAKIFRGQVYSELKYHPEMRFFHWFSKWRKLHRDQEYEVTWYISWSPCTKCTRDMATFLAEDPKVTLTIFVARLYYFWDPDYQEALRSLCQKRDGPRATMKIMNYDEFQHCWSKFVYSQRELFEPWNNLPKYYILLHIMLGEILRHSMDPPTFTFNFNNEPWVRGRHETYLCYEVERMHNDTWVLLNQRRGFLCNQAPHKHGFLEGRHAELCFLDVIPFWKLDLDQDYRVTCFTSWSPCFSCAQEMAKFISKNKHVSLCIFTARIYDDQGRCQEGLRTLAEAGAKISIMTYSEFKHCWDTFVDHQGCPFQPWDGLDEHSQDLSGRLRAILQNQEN
Sequence of Cytochrome P450 3A4 (Homo sapiens) (P08684 whole entry, looked up): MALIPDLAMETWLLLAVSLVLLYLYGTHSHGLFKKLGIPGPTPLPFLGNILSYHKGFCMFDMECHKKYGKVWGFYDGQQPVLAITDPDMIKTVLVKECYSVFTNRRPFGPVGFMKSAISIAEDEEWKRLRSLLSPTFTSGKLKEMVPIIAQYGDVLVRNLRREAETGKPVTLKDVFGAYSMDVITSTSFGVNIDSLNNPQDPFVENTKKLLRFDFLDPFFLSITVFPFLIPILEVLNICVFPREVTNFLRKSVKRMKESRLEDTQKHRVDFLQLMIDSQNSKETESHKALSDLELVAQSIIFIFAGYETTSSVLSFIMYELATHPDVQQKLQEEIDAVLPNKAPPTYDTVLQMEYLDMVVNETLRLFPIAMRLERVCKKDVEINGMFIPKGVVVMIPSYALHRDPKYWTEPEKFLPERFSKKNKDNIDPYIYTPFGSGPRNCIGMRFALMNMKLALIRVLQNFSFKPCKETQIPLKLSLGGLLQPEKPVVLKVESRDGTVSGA
Sequence of Ubiquitin carboxyl-terminal hydrolase 1 (Homo sapiens) (O94782 whole entry, looked up): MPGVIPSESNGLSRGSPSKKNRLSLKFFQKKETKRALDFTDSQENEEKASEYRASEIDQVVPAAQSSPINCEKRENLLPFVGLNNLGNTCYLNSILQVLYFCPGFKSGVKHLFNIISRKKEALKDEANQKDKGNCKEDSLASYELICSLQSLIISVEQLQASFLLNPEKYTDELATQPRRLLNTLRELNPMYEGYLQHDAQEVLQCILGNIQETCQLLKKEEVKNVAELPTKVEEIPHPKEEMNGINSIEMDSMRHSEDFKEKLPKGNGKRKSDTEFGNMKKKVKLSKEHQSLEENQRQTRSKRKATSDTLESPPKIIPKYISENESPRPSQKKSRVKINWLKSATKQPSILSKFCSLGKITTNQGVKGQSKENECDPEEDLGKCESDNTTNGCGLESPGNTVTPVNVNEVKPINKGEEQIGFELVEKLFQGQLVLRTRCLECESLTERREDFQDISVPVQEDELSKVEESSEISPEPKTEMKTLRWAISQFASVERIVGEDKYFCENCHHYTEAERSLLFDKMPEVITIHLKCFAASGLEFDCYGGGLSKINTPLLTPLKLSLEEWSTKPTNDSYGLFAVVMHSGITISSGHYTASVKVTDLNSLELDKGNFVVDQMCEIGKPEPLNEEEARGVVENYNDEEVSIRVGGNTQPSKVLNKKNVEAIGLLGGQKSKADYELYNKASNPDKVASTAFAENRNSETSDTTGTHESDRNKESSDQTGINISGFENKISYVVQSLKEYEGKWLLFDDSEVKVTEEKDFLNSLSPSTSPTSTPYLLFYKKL

For the compound `N#CC1(c2cccc(C(=O)Nc3cc(Oc4ccc5nc(NC(=O)C6CC6)sc5n4)ccc3F)c2Cl)CC1`, the Potency result in test [1], in [2], in test [3], in test [4] and in test [6] was “inactive” in each case. Further, the Potency is 2.71 µM (active) in test [5] and 0.304 µM (active) in test [8]. Besides, in test [7], the activity change, negative = inhibition was -79.3%.
`CN[C@@H](Cc1c[nH]c2ccccc12)C(=O)O`: the Potency entry in [9], in test [11], in [12], in [1], in test [2] and in [3] was “inactive” in each case. The Potency result in test [4] is “inactive”. In test [10] (at 57.5 µM (top of the series)), the activity change, negative = inhibition was 2.25% (inactive). For the same compound, the values for the max response in test [10] (measured here: cell count channel max response) and in [10] (measured here: lipid channel max response) were -7.03% and 3.12%, respectively.
As for `Cc1ccc(S(=O)(=O)OCC(=O)Nc2ccc(C(=O)O)c(O)c2)cc1`, the Potency entry in test [1], in [2], in test [3], in [4] and in test [6] was “inactive” each time.
For the compound `C/C=C1/CN2CC[C@]34C(=C(C=O)[C@@H]1C[C@H]23)Nc1c(O)cccc14`, the Potency result in test [1], in test [2], in test [3], in [4] and in [13] was “inactive” throughout.
Regarding `COC1=C[C@]23CCCN2CCc2cc4c(cc2[C@@H]3[C@@H]1O)OCO4`, the Potency entry in test [1], in test [2], in [3], in [4], in [13] and in test [14] was “inactive” in each case.
Take `CCN1C[C@]2(C)CC[C@H](OC)[C@@]34[C@H]1C1(OCO[C@@]15C[C@H](OC)C1C[C@]3(O)C5[C@H]1OC)[C@@H](O)[C@H]24`: the Potency result in test [1], in [2], in test [3], in test [4] and in test [13] was “inactive” throughout.
In the case of `COC(=O)C1C2CC3c4[nH]c5cc(OC)ccc5c4CCN3CC2CC(OC(=O)c2cc(OC)c(OC)c(OC)c2)C1OC` (centres undefined), the Potency entry in test [1], in test [2], in test [3], in test [4] and in [6] was “inactive” in each case.
